Assay results as given in PubChem BioAssay.
The source made the active and inactive calls.

Columns and labels:
[1] = optical density shifts of acrAB sulA E. coli – strain DRC41, OD650, 48 h, E. coli filamentation inducer project, primary screen (AID 1152); details: higher = more signal, called active from +8 up or from −8 down;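 further: E. coli MC1000 strain DRC41 lacking acrAB efflux pump and sulA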
[2] = probe aLefty1 binding on compound microarray – biochemical, small-molecule microarray, 635/667 nm fluorescence, primary screen (AID 1153); details: higher = more signal;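 further: score merges spot fluorescence with signal-to-noise ratio from the scanned slide images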
[3] = plasmodial surface anion channel blockers, osmotic lysis – cell-based, P. falciparum Indochina, OD700, 1 h, primary screen (AID 1154); details: P. falciparum Indochina infected RBC osmotic lysis, higher = more signal, called active from +8 up or from −8 down
[4] = plasmodial surface anion channel blockers, osmotic lysis – cell-based, P. falciparum Indochina, OD700, 2 h, primary screen (AID 1155);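 further: lysis reports solute entry through the parasite surface anion channel PSAC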; details: P. falciparum Indochina infected erythrocytes, higher = more signal, called active from +8 up or from −8 down
[5] = changes in parasitized red cell lysis, either direction – P. falciparum Indochina, OD700, 3 h, PSAC antagonist project, primary screen (AID 1156); details: P. falciparum-infected erythrocytes, osmotic lysis, higher = more signal, called active from +8 up or from −8 down
[6] = plasmodial surface anion channel blockers, osmotic lysis – cell-based, P. falciparum Indochina, OD700, 18 h, primary screen (AID 1157); details: P. falciparum Indochina infected erythrocytes, osmotic lysis OD700, 18 h; higher = more signal, called active from +8 up or from −8 down
[7] = S6 kinase pathway phospho-S6 level changes – cell-based, A549, cytoblot, luminescence, serum-stimulated, primary screen (AID 1158); details: 5 h, higher = more signal;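 further: serum-stimulated A549 lung adenocarcinoma cells; signal is phosphorylated S6 detected by cytoblot immunostaining with HRP secondary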
[8] = target: NADPH oxidase 2 (Homo sapiens) (UniProt P04839); assay: compounds shifting NOX2 Amplex Red fluorescence – cell-based, HEK293-NOX2, PMA-stimulated, NOX inhibitor project, primary screen (AID 1159); details: 45 min, higher = more signal, called active from +8 up or from −8 down; further: test concentration not given here
[9] = target: NADPH oxidase 4 (Homo sapiens) (UniProt Q9NPH5); assay: compounds shifting NOX4 Amplex Red fluorescence – cell-based, HEK293-NOX4, tetracycline-induced, NOX inhibitor project, primary screen (AID 1160); details: HEK293-NOX4, Amplex Red H2O2 fluorescence, 45 min; higher = more signal, called active from +8 up or from −8 down
[10] = target: NADPH oxidase 5 (Homo sapiens) (UniProt Q96PH1); assay: compounds shifting NOX5 Amplex Red fluorescence – cell-based, HEK293-NOX5, NOX inhibitor project, primary screen (AID 1161); details: HEK293-NOX5, ionomycin, 45 min, higher = more signal
[11] = compound effects on lung adenocarcinoma cell viability – A549, calcein-AM fluorescence, 48 h, basal, profiling panel (AID 1162); details: higher = more signal; further: test concentration not given here
[12] = compound effects on differentiated 3T3-L1 adipocyte viability – cell-based, 3T3-L1 adipocytes, calcein-AM fluorescence, 48 h, basal, profiling panel (AID 1163); details: 3T3-L1 adipocytes viability, higher = more signal; further: test concentration not given here
[13] = compound effects on hepatocellular carcinoma cell viability – HepG2, calcein-AM fluorescence, 48 h, basal, profiling panel (AID 1164); details: higher = more signal; further: test concentration not given here
[14] = compound effects on multiple myeloma cell viability – MM1S, calcein-AM fluorescence, 48 h, basal, profiling panel (AID 1165); details: higher = more signal;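 further: viability of MM1S multiple myeloma cells under basal unstimulated conditions; test concentration not given here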
[15] = calcein-AM signal in unstimulated myeloma cells – cell-based, calcein-AM fluorescence, 48 h, PK04 Diversity Set, profiling panel (AID 1166); details: RPMI8226 myeloma viability, higher = more signal;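 further: cells grown under basal conditions without added stimulus; test concentration not given here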
[16] = JC-1 mitochondrial signal, unstimulated HepG2 cells – cell-based, JC-1 fluorescence, 24 h, 100 nL compound, profiling panel (AID 1167); details: HepG2 mitochondrial potential, higher = more signal; further: test concentration not given here
[17] = JC-1 mitochondrial signal, unstimulated adipocytes – cell-based, JC-1 fluorescence, 3T3-L1 adipocytes, 24 h, 100 nL compound, profiling panel (AID 1168); details: JC-1 mitochondrial fluorescence, higher = more signal, called active from +8 up or from −8 down; further: test concentration not given here
[18] = JC-1 mitochondrial signal, unstimulated myeloma cells – cell-based, JC-1 fluorescence, RPMI8226, 24 h, 100 nL compound, profiling panel (AID 1169); details: JC-1 mitochondrial potential fluorescence, higher = more signal; further: test concentration not given here
[19] = JC-1 mitochondrial signal, unstimulated MM1S myeloma – cell-based, JC-1 fluorescence, 24 h, 100 nL compound, profiling panel (AID 1170); details: MM1S mitochondrial potential, higher = more signal; further: test concentration not given here
[20] = resazurin metabolic signal in A549 cells – cell-based, resazurin fluorescence, 24 h, PK04 Diversity Set, profiling panel (AID 1171); details: A549 viability, higher = more signal, called active from +8 up or from −8 down; further: test concentration not given here

NADPH oxidase 5 (Homo sapiens), sequence (Q96PH1 whole entry, looked up): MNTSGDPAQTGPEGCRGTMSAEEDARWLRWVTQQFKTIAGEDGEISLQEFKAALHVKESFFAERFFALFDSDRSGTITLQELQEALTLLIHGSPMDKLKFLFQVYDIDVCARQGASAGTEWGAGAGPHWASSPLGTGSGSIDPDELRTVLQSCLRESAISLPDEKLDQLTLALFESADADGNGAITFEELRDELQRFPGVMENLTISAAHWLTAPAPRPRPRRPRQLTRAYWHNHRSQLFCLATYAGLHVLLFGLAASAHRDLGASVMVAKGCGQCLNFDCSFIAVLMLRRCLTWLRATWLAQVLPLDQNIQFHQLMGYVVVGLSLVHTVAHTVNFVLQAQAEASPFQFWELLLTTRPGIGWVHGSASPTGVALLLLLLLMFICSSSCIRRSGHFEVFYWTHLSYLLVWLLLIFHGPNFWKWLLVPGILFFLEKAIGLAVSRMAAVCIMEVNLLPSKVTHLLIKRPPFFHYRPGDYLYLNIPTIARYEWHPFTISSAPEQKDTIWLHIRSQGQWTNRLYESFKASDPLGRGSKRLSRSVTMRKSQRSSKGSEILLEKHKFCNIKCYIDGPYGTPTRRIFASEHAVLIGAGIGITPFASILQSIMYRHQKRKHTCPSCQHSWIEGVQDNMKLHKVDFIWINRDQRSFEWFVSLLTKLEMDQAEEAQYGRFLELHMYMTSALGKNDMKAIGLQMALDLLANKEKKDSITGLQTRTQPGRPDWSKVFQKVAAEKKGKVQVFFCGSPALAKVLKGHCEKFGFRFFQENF
NADPH oxidase 4 (Homo sapiens), sequence (Q9NPH5 whole entry, looked up): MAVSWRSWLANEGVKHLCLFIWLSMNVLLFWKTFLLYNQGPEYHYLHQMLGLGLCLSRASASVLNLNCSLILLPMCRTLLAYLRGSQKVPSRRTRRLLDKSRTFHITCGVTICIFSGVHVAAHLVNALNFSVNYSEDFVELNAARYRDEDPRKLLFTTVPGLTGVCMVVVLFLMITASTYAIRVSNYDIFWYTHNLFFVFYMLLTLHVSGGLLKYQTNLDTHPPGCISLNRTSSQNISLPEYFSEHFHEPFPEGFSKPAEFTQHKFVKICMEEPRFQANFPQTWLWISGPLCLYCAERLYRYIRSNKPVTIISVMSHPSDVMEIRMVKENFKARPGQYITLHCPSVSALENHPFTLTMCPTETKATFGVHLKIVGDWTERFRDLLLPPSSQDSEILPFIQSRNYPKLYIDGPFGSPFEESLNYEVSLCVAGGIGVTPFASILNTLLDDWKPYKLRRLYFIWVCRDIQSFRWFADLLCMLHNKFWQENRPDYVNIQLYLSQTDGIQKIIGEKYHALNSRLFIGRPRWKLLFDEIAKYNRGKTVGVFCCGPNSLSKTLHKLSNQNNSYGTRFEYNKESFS
NADPH oxidase 2 (Homo sapiens), sequence (P04839 whole entry, looked up): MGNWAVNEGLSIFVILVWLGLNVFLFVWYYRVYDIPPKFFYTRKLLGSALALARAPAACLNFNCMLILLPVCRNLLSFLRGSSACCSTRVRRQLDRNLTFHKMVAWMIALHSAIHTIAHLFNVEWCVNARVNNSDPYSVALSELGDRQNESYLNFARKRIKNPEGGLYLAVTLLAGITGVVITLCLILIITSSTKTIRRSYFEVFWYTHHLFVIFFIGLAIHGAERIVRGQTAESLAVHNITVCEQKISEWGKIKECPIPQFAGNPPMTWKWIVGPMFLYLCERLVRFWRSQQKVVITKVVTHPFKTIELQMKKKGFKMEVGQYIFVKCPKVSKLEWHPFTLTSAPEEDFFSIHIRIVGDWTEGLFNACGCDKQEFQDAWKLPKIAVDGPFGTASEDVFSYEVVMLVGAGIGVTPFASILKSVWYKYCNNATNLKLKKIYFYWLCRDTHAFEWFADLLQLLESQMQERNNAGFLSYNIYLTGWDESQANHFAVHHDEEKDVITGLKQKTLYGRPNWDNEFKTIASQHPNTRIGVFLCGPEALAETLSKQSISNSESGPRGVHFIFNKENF

## CO[C@H]1O[C@H](CO)[C@@H](OC(=O)Nc2ccccc2)[C@@H]2OC(=O)[C@H](Cc3ccccc3)C/C=C/C[C@@H](Cc3ccccc3)C(=O)O[C@@H]12
[1]
  z-score: 0.863 (inactive)
[2]
  composite z-score: 0.302
[3]
  z-score: 10.1 (active)
[4]
  z-score: 0.342 (inactive)
[5]
  z-score: -1.91 (inactive)
[6]
  z-score: -0.681 (inactive)
[7]
  z-score: 1.31
[8]
  z-score: -3.35 (inactive)
[9]
  z-score: -0.599 (inactive)
[10]
  z-score: -1.57
[11]
  z-score: -0.152
[12]
  z-score: 0.385
[13]
  z-score: 0.358
[14]
  z-score: -1.22
[15]
  z-score: -2.46
[16]
  z-score: -0.928
[17]
  z-score: 0.799 (inactive)
[18]
  z-score: -0.865
[19]
  z-score: -1.45
[20]
  z-score: -2.94 (inactive)

## O=C1OCCC=C[C@H]2OC34C=CCN(CCN5CCOCC5)C(=O)[C@H]3N(CCCO)C(=O)[C@@H]4C12 (stereo not given in full)
[1]
  z-score: 0.274 (inactive)
[2]
  composite z-score: -0.0464
[3]
  z-score: 0.377 (inactive)
[4]
  z-score: -1.35 (inactive)
[5]
  z-score: 0.901 (inactive)
[6]
  z-score: -1.73 (inactive)
[7]
  z-score: 0.41
[8]
  z-score: -0.433 (inactive)
[9]
  z-score: -1.97 (inactive)
[10]
  z-score: -0.183
[11]
  z-score: 0.531
[12]
  z-score: 0.473
[13]
  z-score: 0.127
[14]
  z-score: -0.0305
[15]
  z-score: -0.0605
[16]
  z-score: -0.338
[17]
  z-score: 1.33 (inactive)
[18]
  z-score: 0.398
[19]
  z-score: -0.139
[20]
  z-score: -0.784 (inactive)

## COCCOC(=O)N1C(=O)[C@@]2(c3cc(C#CCCO)ccc31)[C@H](C(=O)N1CCc3cc(OC)c(OC)cc3C1)[C@H]1C(=O)O[C@H](c3ccccc3)[C@H](c3ccccc3)N1[C@@H]2c1ccccc1OCCO
[1]
  z-score: 0.718 (inactive)
[2]
  composite z-score: 1.33
[3]
  z-score: 3.62 (inactive)
[4]
  z-score: 0.928 (inactive)
[5]
  z-score: 1.6 (inactive)
[6]
  z-score: 1.05 (inactive)
[7]
  z-score: 0.0854
[8]
  z-score: 1.72 (inactive)
[9]
  z-score: 1.7 (inactive)
[10]
  z-score: -0.204
[11]
  z-score: 0.373
[12]
  z-score: 0.514
[13]
  z-score: 1.61
[14]
  z-score: 1.1
[15]
  z-score: 0.458
[16]
  z-score: 0.228
[17]
  z-score: 1.58 (inactive)
[18]
  z-score: -0.647
[19]
  z-score: -1.23
[20]
  z-score: 0.456 (inactive)

## CC(C)(C)OC(=O)CC[C@]1(C(N)=O)N=C(c2ccc(OCCCO)cc2)O[C@H]1c1ccccc1CN=[N+]=[N-]
[1]
  z-score: 0.434 (inactive)
[2]
  composite z-score: 0.5
[3]
  z-score: 21.6 (active)
[4]
  z-score: 5.64 (inactive)
[5]
  z-score: -0.173 (inactive)
[6]
  z-score: 0.223 (inactive)
[7]
  z-score: 0.0054
[8]
  z-score: 0.709 (inactive)
[9]
  z-score: -0.508 (inactive)
[10]
  z-score: 1.26
[11]
  z-score: 0.249
[12]
  z-score: 0.434
[13]
  z-score: 0.088
[14]
  z-score: -0.0887
[15]
  z-score: -0.387
[16]
  z-score: -1.01
[17]
  z-score: 0.352 (inactive)
[18]
  z-score: 0.469
[19]
  z-score: 0.0608
[20]
  z-score: 0.316 (inactive)

## O=C1OCCC/C=C\[C@H]2OC34C=CCN(Cc5ccccc5)C(=O)[C@H]3N(CCCCCO)C(=O)[C@@H]4C12 (stereo not given in full)
[1]
  z-score: 0.435 (inactive)
[2]
  composite z-score: -0.094
[3]
  z-score: -0.457 (inactive)
[4]
  z-score: -0.172 (inactive)
[5]
  z-score: -0.123 (inactive)
[6]
  z-score: -0.354 (inactive)
[7]
  z-score: -0.412
[8]
  z-score: 1.17 (inactive)
[9]
  z-score: 0.487 (inactive)
[10]
  z-score: 1.76
[11]
  z-score: 0.379
[12]
  z-score: 0.65
[13]
  z-score: 0.414
[14]
  z-score: 1.03
[15]
  z-score: -0.42
[16]
  z-score: -0.0205
[17]
  z-score: -0.0419 (inactive)
[18]
  z-score: 0.803
[19]
  z-score: -0.322
[20]
  z-score: 1.37 (inactive)

## O=C1O[C@H](c2ccccc2)[C@H](c2ccccc2)N2[C@H]1[C@@H](C(=O)NC[C@H](O)c1ccccc1)[C@]1(C(=O)Nc3ccc(C#CCCO)cc31)[C@H]2c1ccccc1OCCO
[1]
  z-score: 0.631 (inactive)
[2]
  composite z-score: 0.0752
[3]
  z-score: 2.45 (inactive)
[4]
  z-score: 0.612 (inactive)
[5]
  z-score: 0.478 (inactive)
[6]
  z-score: 0.786 (inactive)
[7]
  z-score: 0.288
[8]
  z-score: 2.14 (inactive)
[9]
  z-score: 1.35 (inactive)
[10]
  z-score: 1.6
[11]
  z-score: -0.661
[12]
  z-score: 1.43
[13]
  z-score: -1.12
[14]
  z-score: -0.751
[15]
  z-score: -1.41
[16]
  z-score: -0.864
[17]
  z-score: 2.89 (inactive)
[18]
  z-score: -0.72
[19]
  z-score: -0.341
[20]
  z-score: 1.86 (inactive)

## Cc1c(-c2ccc(-c3ccc(Cl)c(Cl)c3)o2)nc(-c2ccccc2)c2c1CO[Si]2(C(C)C)C(C)C
[1]
  z-score: -1.3 (inactive)
[2]
  composite z-score: -0.101
[3]
  z-score: 0.311 (inactive)
[4]
  z-score: -0.267 (inactive)
[5]
  z-score: -0.803 (inactive)
[6]
  z-score: -0.944 (inactive)
[7]
  z-score: -0.298
[8]
  z-score: -0.545 (inactive)
[9]
  z-score: 0.0324 (inactive)
[10]
  z-score: -0.237
[11]
  z-score: -0.719
[12]
  z-score: -0.527
[13]
  z-score: 0.0118
[14]
  z-score: -3.01
[15]
  z-score: -3.96
[16]
  z-score: -1.38
[17]
  z-score: -0.313 (inactive)
[18]
  z-score: -0.933
[19]
  z-score: -1.66
[20]
  z-score: 0.525 (inactive)

## CC#CCO[Si](C#CCCCCCC)(C(C)C)C(C)C
[1]
  z-score: 0.323 (inactive)
[2]
  composite z-score: -0.0501
[3]
  z-score: 0.0926 (inactive)
[4]
  z-score: -0.607 (inactive)
[5]
  z-score: -1.09 (inactive)
[6]
  z-score: 0.283 (inactive)
[7]
  z-score: 0.393
[8]
  z-score: -1.27 (inactive)
[9]
  z-score: -0.681 (inactive)
[10]
  z-score: -3.5
[11]
  z-score: -0.5
[12]
  z-score: -0.381
[13]
  z-score: -0.23
[14]
  z-score: -1.52
[15]
  z-score: -1.03
[16]
  z-score: -1.15
[17]
  z-score: -0.552 (inactive)
[18]
  z-score: -0.69
[19]
  z-score: -1.3
[20]
  z-score: 0.518 (inactive)

## COc1ccc([Si](C)(C)[C@H]2[C@H](CCO)O[C@@]3(C(=O)N(Cc4ccc(N5CCOC5=O)cc4)c4ccccc43)[C@@H]2C)cc1
[1]
  z-score: 0.257 (inactive)
[2]
  composite z-score: 0.203
[3]
  z-score: 34.9 (active)
[4]
  z-score: 32.8 (active)
[5]
  z-score: 1.63 (inactive)
[6]
  z-score: 6.38 (inactive)
[7]
  z-score: 0.419
[8]
  z-score: -0.372 (inactive)
[9]
  z-score: 1.75 (inactive)
[10]
  z-score: 0.908
[11]
  z-score: -0.108
[12]
  z-score: 0.684
[13]
  z-score: -0.591
[14]
  z-score: -2.54
[15]
  z-score: -3.98
[16]
  z-score: 0.137
[17]
  z-score: 1.82 (inactive)
[18]
  z-score: -0.992
[19]
  z-score: -1.49
[20]
  z-score: -1.54 (inactive)
